Bioassay records as filed in PubChem.
Shown are actives, neighbours in structure and some others; about 3.3% of the full set was active somewhere.
FGF22 binding: FGF22 (human) thermal shift binding; Q9HCT0; recombinant FGF22 thermal shift, SYPRO orange fluorescence; percent of sucrose octasulfate shift, DMSO zero; activity (Tm shift, normalised), % at 9.99 µM; 1.5% of 340,000 active; AID 651658;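 active means mean Tm shift, scaled 0 neutral to 100 positive control, at about 1.3% or above, every replicate too, limit read from the data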
ERAP1 HTS inh: blocks human ERAP1 aminopeptidase activity; Q9NZ08; recombinant ERAP1, Leu-AMC fluorescence, 60 min; inhibition, % at 10.7 µM; 0.15% of 340,000 active;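 active means mean replicate inhibition of at least 30%, or all replicates individually reaching that 30% level; inactive means mean below 30% and not every replicate reaching it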;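 further: 0% = neutral control wells and 100% = L-leucinethiol positive control wells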
SIRT5 inh: sirtuin-5 (human) deacylase inhibition; Q9NXA8; Purified SirT5, succinyl-peptide AMC, trypsin-coupled fluorescence; inhibition, % at 15 µM; 1.1% of 330,000 active; AID 652115; in the data active means inhibition above about 15%
Casp6 inh: inhibitors of human caspase-6; 0.53% of 350,000 active; purified caspase-6, Z-VEID-R110 cleavage fluorescence; inhibition, % at 12.5 µM; P55212;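 active means mean inhibition across replicates at least about 35%, with every replicate also reaching that limit, limit read from the data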;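 further: 0% = median of neutral control wells and 100% = no fluorescence left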
GSIS activator: GLuc luminescence reporter in INS-1E cells, primary screen for activators of glucose-dependent secretion of insulin | activation, % at 16.6 µM | INS-1E GLuc reporter insulin secretion, 2-3 h | AID 743287 | 0.61% of 370,000 active;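 active means lowest replicate activation of at least 40%, so every replicate reaches that level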;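 further: 0% = median of neutral control wells and 100% = median of IBMX positive control wells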
* marks the source's active call; other numbers are inactive results; . = not tested or not shown; ! = not confirmed by another sample.

SMILES	FGF22 binding	ERAP1 HTS inh	SIRT5 inh	Casp6 inh	GSIS activator
CC1Cc2[nH]c(=S)[nH]c(=O)c2C(C(C)C)O1 (stereo unspecified)	-0.3	.	0.3	-1.2	-4.4
O=C1/C(=C\c2ccco2)SC(=S)N1C1CCS(=O)(=O)C1 (stereo unspecified)	0.1	.	3.7	48.6*	-10.6
CN(C)C(=O)[C@H]1[C@H](CO)[C@H]2Cn3c(ccc(-c4ccccc4)c3=O)[C@H]2N1C(=O)c1ccccn1	0.2	0.4	-2.0	6.7	5.0
C[C@@H]1CCCCO[C@H](CN(C)C(=O)C2CCCCC2)[C@H](C)CN([C@@H](C)CO)C(=O)c2cc(NC(=O)Nc3ccc(F)cc3)ccc2O1	-0.5	1.3	15.6*	0.5	-17.0
CC(=O)OCC(=O)C1CCC2C3CC=C4CC(O)CCC4(C)C3CCC12C (stereo unspecified)	0.0	0.3	-1.5	5.2	.
CN(C)/C=C(\C#N)C(=O)N/N=C/c1ccc(F)cc1	0.0	1.6	1.7	8.0	-0.5
O=C(Nc1cccnc1Cl)c1ccc(=O)oc1	-0.1	2.1	44.1*	54.2*	.
CC(C)NC(=O)Nc1ccc2c(c1)C(=O)N([C@H](C)CO)C[C@H](C)[C@@H](CN(C)Cc1ccc(C(=O)O)cc1)O2	0.0	-9.1	-1.1	-0.4	4.8
C[C@H](CO)N1C[C@H](C)[C@@H](CN(C)S(=O)(=O)c2cccs2)OCc2ccccc2-c2c(n(C)c3ccccc23)C1=O	.	-5.8	1.2	1.0	-10.2
COc1ccc([C@H]2CC(=O)C[C@@H](CCn3cc(-c4cccnc4)nn3)O2)cc1	0.1	.	33.3*	-40.1	3.8
O=C(CC1c2ccccc2Oc2ccccc21)Nc1ccccc1C(F)(F)F	.	.	.	.	101.8*
C[C@@H]1CN([C@H](C)CO)C(=O)Cc2cc(NC(=O)c3ccncc3)ccc2O[C@H]1CN(C)Cc1ccc(Cl)c(Cl)c1	0.0	-4.5	0.5	-3.8	-25.6
Cn1cnc(CCNC(=O)C[C@H]2CC[C@@H]3[C@H](COC[C@H](O)CN3C(=O)C3CCCC3)O2)c1	0.2	0.5	35.3*!	0.1	-3.5
O=C(O)Cn1cc(/C=C2/NC(=O)N(c3ccc(Cl)cc3)C2=O)c2ccccc21	2.4*	12.7	3.8	2.9	-46.0
COC(=O)CSc1nnc(CNC(=O)c2ccccc2F)n1-c1ccc(F)cc1	0.0	0.1	.	-6.6	5.7
COc1ccc(/C=N/NC(=O)c2ccco2)cc1Cn1nc(C)cc1C	-0.2	-1.7	34.2*	2.2	0.9
O=C1/C(=C/c2ccco2)SC(=S)N1C1CCS(=O)(=O)C1 (stereo unspecified)	0.8	2.0	5.1	22.1	-1.7
COC1OC2COC(c3ccccc3)OC2C(NC(C)=O)C1OC(C)=O (stereo unspecified)	45.1*	1.5	.	-12.9	.
CC(C)NC(=O)Nc1ccc2c(c1)C(=O)N([C@H](C)CO)C[C@H](C)[C@H](CN(C)C(=O)NC1CCCCC1)OCCCC[C@@H](C)O2	-0.3	2.4	-12.5	-0.3	3.9
C[C@@H](NC(=O)C[C@@H]1C=C[C@H](NC(=O)c2cccnc2)[C@@H](CO)O1)c1ccccc1	0.0	4.6	-1.2	0.9	-2.6
COc1cccc(S(=O)(=O)N2C[C@H](O)COC[C@@H]3O[C@H](CC(=O)N4CCN(C)CC4)CC[C@H]32)c1	0.1	1.4	0.5	-0.2	4.4
OC(C1=CC(=Cc2ccncc2)c2ccccc21)c1ccncc1 (stereo unspecified)	43.2*	6.7	.	-0.2	.
Cc1ccnc(NC2CCCCC2)c1	43.6*	-1.1	-4.9	-1.5	1.3
CCC(=O)Nc1ccc2c(c1)OC[C@@H](C)N(C(=O)COC)C[C@@H](C)[C@H](OC)CN(C)C2=O	0.0	-2.1	-4.9	0.1	5.1
COc1ccc(-c2cc(C)nc3c(-c4ccccc4)cnn23)cc1	42.9*	-2.0	-3.8	-1.9	6.3
COc1cccc(C#Cc2ccc([C@H]3[C@H](CO)N4C(=O)CN(S(=O)(=O)c5ccccc5C)C[C@@H]34)cc2)c1	0.6	0.0	-4.3	0.0	7.6
C[C@H]1CCCCO[C@H](CN(C)C(=O)c2ccccc2)[C@@H](C)CN([C@@H](C)CO)C(=O)c2cc(NC(=O)NC3CCCCC3)ccc2O1	-0.7	-4.0	7.0	-0.3	-30.7
Cc1noc(C)c1NC(=O)N(C)C[C@H]1OCCCC[C@@H](C)Oc2ccc(NS(=O)(=O)c3ccc(F)cc3)cc2C(=O)N([C@H](C)CO)C[C@H]1C	0.1	-2.0	6.9	-3.7	-11.4
COc1ccc(S(=O)(=O)N(C)C[C@@H]2OCCCC[C@H](C)Oc3ccc(NS(=O)(=O)c4cccs4)cc3C(=O)N([C@@H](C)CO)C[C@H]2C)cc1	-0.3	1.6	18.7*	-2.6	-8.6
CCC(CC)NC(=O)c1ccccc1Oc1ccccc1	.	.	.	.	53.2*
